We go through eleven compounds from PubChem BioAssay.

Active and inactive are the calls of the source. The rule behind the calls is not given here.

This assay is described as follows: P. aeruginosa biofilm formation inhibitors, primary screen, PAO1 strain, BacTiter-Glo luminescence, LB-PBS (AID 1144). Conditions: 12 h, higher = more signal.
As to `C=CC[C@]1(C(=O)O)N=C(c2ccc(OCCCO)cc2)O[C@H]1c1ccccc1CN=[N+]=[N-]`, the z-score was 0.874 (inactive).
Take `C[N+](C)(C)CCCCNC(=O)[C@H]1C[C@H]2C(=O)N3CCC[C@H]3C(=O)N2[C@H]1c1ccc(O)cc1`: the z-score is 0.014 (inactive).
The same measure for `[N-]=[N+]=NCc1ccccc1[C@@H]1OC(c2ccc(OCCCO)cc2)=N[C@]1(Cc1ccccc1)C(=O)O`: -0.608 (inactive); for `CN(C)CCCN1C(=O)[C@@]2(c3ccc([N+](=O)[O-])cc3)CC(=O)N(C3CCCCC3)[C@@H]2c2ccc(CO)cc21`: -1.09 (inactive); for `CCOC1=C2C(c3ccc(C)cc3)N(S(=O)(=O)c3ccc(C)cc3)CC2n2c(=O)n(-c3ccccc3)c(=O)n2C1` (stereo unspecified): 1.11 (inactive).
The same measure for `O=C1c2ccccc2[C@](Cc2ccccc2I)(C(=O)O)[C@H](c2ccc(CO)cc2)N1Cc1ccccc1C(F)(F)F`: -0.99 (inactive).
Under `CCCCCCCCCCC(O)C1C=CC2C(=O)N(c3ccccc3)C(=O)C2N1Nc1ccc([N+](=O)[O-])cc1` (stereo unspecified) stands -0.214 (inactive); under `CCOC(=O)C1=CC[C@@H](c2cccc(Cl)c2)N(S(=O)(=O)c2ccc(C)cc2)[C@H]1c1ccc(C#N)cc1`, 0.494 (inactive); under `CCCCCCC#C[Si](O[C@H](c1ccccc1)c1cn([C@H](C)c2ccccc2)nn1)(C(C)C)C(C)C`, 0.121 (inactive).
Take `O=C(NCC(F)(F)F)[C@@H]1c2ccccc2C(=O)N(Cc2ccccc2)[C@H]1c1ccc(CO)cc1`: the z-score is -0.0791 (inactive).
Regarding `O=C1OCC=C[C@H]2OC34C=CCN(c5ccc(Cl)cc5)C(=O)[C@H]3N(CCCO)C(=O)[C@@H]4[C@@H]12` (stereo partly specified), the z-score is -0.288 (inactive).
